D1 potentiator – enhances dopamine response at the human D1 receptor | P21728 | HEK293 TREx D1 cells, calcium flux, dopamine EC20 potentiation | potentiation, % at 10 µM | 360,000 tested, 0.036% active; in the data active means potentiation above about 30%
Target sequence (P21728 whole entry, looked up): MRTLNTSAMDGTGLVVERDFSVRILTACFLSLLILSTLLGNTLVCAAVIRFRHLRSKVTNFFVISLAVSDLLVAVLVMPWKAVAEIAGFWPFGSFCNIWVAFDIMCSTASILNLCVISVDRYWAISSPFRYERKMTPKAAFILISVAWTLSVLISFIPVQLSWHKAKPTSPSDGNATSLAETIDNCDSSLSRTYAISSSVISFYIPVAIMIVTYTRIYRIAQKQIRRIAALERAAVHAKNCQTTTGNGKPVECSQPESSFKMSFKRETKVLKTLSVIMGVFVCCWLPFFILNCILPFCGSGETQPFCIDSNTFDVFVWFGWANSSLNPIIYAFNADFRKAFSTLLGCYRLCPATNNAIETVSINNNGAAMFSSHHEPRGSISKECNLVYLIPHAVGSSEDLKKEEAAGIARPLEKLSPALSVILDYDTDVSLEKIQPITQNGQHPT
TRHR ag – agonists of human TRH receptor | 360,000 tested, 0.18% active | P34981 | activation, % at 2 µM | TRHR cells, calcium flux fluo-8, FDSS agonist mode
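In this calcium-flux screen, cells bearing human TRHR are dye-loaded with fluo-8, baselined for 10 cycles, then exposed to library compounds; positive kinetic calcium responses during the agonist phase mark hits, with TRH as control.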
D1 agonist – agonists of human D1 dopamine receptor; P21728; activation, % at 2 µM; 360,000 tested, 1% active; HEK293 T-REx D1 cells, calcium flux, agonist mode
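Tetracycline-induced HEK293 TREx D1 cells, force-coupled to calcium signalling, were dye-loaded with a no-wash calcium kit. Compound was pin-added after a 10 s baseline. Fluorescence was read kinetically at 1 cycle/s for 180 s, with calcium rises flagged as agonism.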
TRHR PAM – allosterically enhances the human TRH receptor; P34981; enhancement, % at 2 µM; 360,000 tested, 0.66% active; TRHR cells, fluo-8 calcium fluorescence, EC20 TRH enhancement; AID 493056; in the data active means enhancement above about 30%
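Enhancer read-out: after compound pinning and an initial kinetic agonist-mode read, an EC20 of TRH (10 nM final) was injected and fluo-8 calcium signal (Ex 480/Em 530) followed at 1 s/cycle for 100 cycles in TRHR-expressing cells.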
D1 antagonist – antagonists of human D1 dopamine receptor | HEK293 TREx D1 cells, calcium flux, dopamine EC80; stronger effect = lower value | P21728 | AID 504652 | activity change, negative = inhibition, % at 10 µM | 360,000 tested, 3.2% active; in the data active means activity change below about -30%
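Cells carrying a force-coupled, tetracycline-inducible human D1 receptor report calcium flux. Each well gets a 10 s baseline, compound with 180 s monitoring, then an EC80 dopamine stimulus with a second 180 s kinetic read.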
Hits are given with their value. Hits are enriched below; roughly 4.7% of the tested compounds scored in any of these assays. Unless noted, no stated cut-off is given here; in the data, active means activation above about 30%; inactive means the rest.

Results for CCCOC(=O)c1ccc2c(c1)C(=O)N(c1ccccc1)C2=O ?
D1 potentiator: inactive; TRHR ag: inactive; D1 agonist: inactive; TRHR PAM: inactive; D1 antagonist: -35

How did COc1ccc(NC(=O)Cn2c(=O)n(-c3ccc(CC(=O)NCC4CCCO4)cc3)c(=O)c3ccccc32)c(OC)c1 (stereo not given) do in these assays?
D1 potentiator: inactive; TRHR ag: inactive; D1 agonist: inactive; TRHR PAM: inactive; D1 antagonist: inactive

What do the screens show for `CCOCCCn1c(SCC(=O)Nc2ccc(OC)cc2OC)nc2ccccc2c1=O`?
D1 potentiator: inactive; TRHR ag: inactive; D1 agonist: inactive; TRHR PAM: inactive; D1 antagonist: inactive

How did COc1ccc(N2CCN(C(=O)c3cccc(NC(=O)c4nsc5ccccc45)c3)CC2)cc1 do in these assays?
D1 potentiator: inactive; TRHR ag: inactive; D1 agonist: inactive; TRHR PAM: inactive; D1 antagonist: inactive

Results for CCOC(=O)CN(C(=O)CSc1nnc(-c2cccc(OC)c2)o1)c1ccc(F)cc1 ?
D1 potentiator: inactive; TRHR ag: inactive; D1 agonist: 56; TRHR PAM: inactive; D1 antagonist: inactive

What do the screens show for `CCC(C(=O)NCc1ccccc1)n1ncn2c(cc3occc32)c1=O` (stereo not given)?
D1 potentiator: inactive; TRHR ag: inactive; D1 agonist: inactive; TRHR PAM: inactive; D1 antagonist: inactive

How did O=C(CNC(=O)c1ccc(Cl)cc1Cl)NCCCn1ccnc1 do in these assays?
D1 potentiator: inactive; TRHR ag: inactive; D1 agonist: inactive; TRHR PAM: 31; D1 antagonist: inactive

How did Cc1ccc(C(=O)NC(=S)NNC(=O)c2cccc([N+](=O)[O-])c2)cc1 do in these assays?
D1 potentiator: inactive; TRHR ag: inactive; D1 agonist: 50.1; TRHR PAM: inactive; D1 antagonist: inactive

How did Cn1c(C(=O)Nc2ccc(Cl)cc2)cc2cc(Cl)ccc21 do in these assays?
D1 potentiator: inactive; TRHR ag: inactive; D1 agonist: inactive; TRHR PAM: 32.5; D1 antagonist: inactive

How did Cc1ccc(C)c(N2CCN(S(=O)(=O)c3cn(C)c(C)n3)CC2)c1 do in these assays?
D1 potentiator: inactive; TRHR ag: inactive; D1 agonist: inactive; TRHR PAM: inactive; D1 antagonist: inactive

Results for Cc1ccc2ncccc2c1NS(=O)(=O)c1ccccc1 ?
D1 potentiator: inactive; TRHR ag: inactive; D1 agonist: inactive; TRHR PAM: inactive; D1 antagonist: inactive

Results for COc1ccc(C(=O)C2CCCN(Cc3cccn3-c3ccc(Cl)cn3)C2)c(OC)c1 (stereo not given) ?
D1 potentiator: inactive; TRHR ag: inactive; D1 agonist: 33.3; TRHR PAM: inactive; D1 antagonist: inactive

How did NCCOc1ccccc1Cc1ccccc1 do in these assays?
D1 potentiator: inactive; TRHR ag: inactive; D1 agonist: 61.9; TRHR PAM: inactive; D1 antagonist: -55.4

How did O=C(C1CCN(CCCc2ccccc2)CC1)N(CCc1ccccc1)Cc1ccccc1 do in these assays?
D1 potentiator: inactive; TRHR ag: inactive; D1 agonist: inactive; TRHR PAM: inactive; D1 antagonist: -44.7

Results for S=C(NCC1CCCO1)Nc1cccc(Cl)c1 (stereo not given) ?
D1 potentiator: inactive; TRHR ag: inactive; D1 agonist: inactive; TRHR PAM: inactive; D1 antagonist: inactive

How did CCc1ccccc1NC(=O)Cn1nc(N2CCN(c3ccccc3OC)CC2)ccc1=O do in these assays?
D1 potentiator: inactive; TRHR ag: inactive; D1 agonist: inactive; TRHR PAM: inactive; D1 antagonist: inactive

Results for O=C(c1ccco1)N1CCN(S(=O)(=O)c2ccc([N+](=O)[O-])cc2)CC1 ?
D1 potentiator: inactive; TRHR ag: inactive; D1 agonist: inactive; TRHR PAM: inactive; D1 antagonist: -34

Results for CCNC(=S)NNC(=O)c1csc(C(C)C)c1 ?
D1 potentiator: inactive; TRHR ag: inactive; D1 agonist: inactive; TRHR PAM: inactive; D1 antagonist: inactive

What do the screens show for `c1ccc(-n2nnnc2SCCCSc2nc3ccccc3s2)cc1`?
D1 potentiator: inactive; TRHR ag: inactive; D1 agonist: inactive; TRHR PAM: 33.7; D1 antagonist: inactive

What do the screens show for `CCS(=O)(=O)c1nc(NC(C)=O)n[nH]1`?
D1 potentiator: inactive; TRHR ag: inactive; D1 agonist: inactive; TRHR PAM: inactive; D1 antagonist: -45.7

Screens deposited in PubChem by National Center for Advancing Translational Sciences (NCATS).
